Screening data as filed in PubChem.
A selection: hits, their analogues and other compounds. The true share with any hit is near 6.3%.
NADH enzymes – blocks coupling enzymes of NAD/NADH assays | coupled PK/LDH NADH assays, four targets | IC50, µM (titrated, usually from 10 µM), without a hit: at the highest dose inhibition | actives 0.02% (n = 65,000) | AID 774;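 active = single-dose screening hits from any of four coupled enzyme assays that gave an IC50 when retested across doses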;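 note: the DPM-DC format reads NADH fluorescence rather than 340 nm absorbance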
Fluor 339 460 – intrinsic fluorescence of library compounds, ex339/em460 – biochemical, MLSMR library, data from DPM-DC assay, artefact control, profiling panel; fluorescence fold increase at 10 µM; compound autofluorescence, ex339/em460 nm, NADH buffer; hits give high values; 1 = no-compound wells, NADH background; AID 709; actives 5.5% (n = 65,000);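 active = at 10 µM, mean starting fluorescence two-fold or more over control wells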;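 note: signal is the first read of a kinetic run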
Spn PMK inh – blocks S. pneumoniae phosphomevalonate kinase; purified PMK, PK/LDH-coupled NADH absorbance 340 nm; inhibition, % at 10 µM; actives 0.49% (n = 65,000); AID 539;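 active = top-ranked compounds by inhibition in the single 10 µM screen, taking a fixed number of the strongest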;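 note: 0% = full reaction with DMSO carrier and 100% = background rate without enzyme reaction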
Abs 340nm – absorbance at 340 nm | 65,000 tested, under 10 active | AID 708 | compound absorbance at 340 nm, fold over control | fold change at 10 µM;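 active = at 10 µM dose, initial 340 nm absorbance at least 2 fold that of control wells; inactive = change under 2 fold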;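 note: initial absorbance extrapolated from kinetic A340 decline of NADH oxidation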
MK inhibit – blocks S. pneumoniae mevalonate kinase | purified MK, PK/LDH-coupled NADH absorbance 340 nm | inhibition, % at 10 µM | actives 0.48% (n = 65,000) | AID 555;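 active = ranked among the strongest by inhibition in the single 10 µM screen, a fixed top-ranked set picked for dose follow-up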
DPM-DC inhibit – S. pneumoniae DPM-DC inhibition; purified DPM-DC, PK/LDH coupled NADH fluorescence; calls only at 10 µM; actives 0.49% (n = 65,000); AID 556;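 active = the 320 compounds with the highest percent inhibition in the single-dose primary screen, excluding strongly autofluorescent ones, cut at about 32% in these data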;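 note: kinetic rate of NADH fluorescence loss reporting ADP formed by the decarboxylase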
The depositor's hits bear a star; i = inactive; / = no result shown; + = active, no number.

SMILES | NADH enzymes | Fluor 339 460 | Spn PMK inh | Abs 340nm | MK inhibit | DPM-DC inhibit
CCOC(=O)CNC(=O)CN1C(=O)CCS(=O)(=O)c2ccccc21 | 4.0% | 0.98 | 0.0 | 1.02 | 5.0 | i
C(=N\n1cnnc1SCc1ccccc1)/c1ccco1 | 2.0% | 1.11 | 4.0 | 1.04 | 2.0 | i
Cn1c(=O)c2c(nc(CN3CCN(c4cccc(Cl)c4)CC3)n2CCc2ccccc2)n(C)c1=O | 7.0% | 1.08 | 14.0 | 1.02 | 8.0 | i
COc1cccc(-c2nnc(Nc3nc4c(F)cccc4s3)o2)c1 | 8.0% | 4.87* | 12.0 | 1.32 | 4.0 | /
CCOc1ccc(-n2c(-c3ccco3)n[nH]c2=S)cc1 | 25.0% | 1.19 | 11.0 | 0.99 | 60.0* | i
CC1CC(C)CN(c2nc3c(c(=O)n(C)c(=O)n3C)n2CCSc2nc3ccccc3o2)C1 (stereo not given) | 6.0% | 1.02 | 13.0 | 1.05 | 6.0 | i
N#Cc1c(N)n(CCNC(=O)c2cccs2)c2nc3ccccc3nc12 | 4.0% | 3.03* | 7.0 | 0.99 | 10.0 | /
CCC(Oc1ccc2c(c1)C(=O)CC(C)(C)O2)C(=O)NCCN1CCCCCC1 (stereo not given) | 17.0% | 5.03* | 10.0 | 1.07 | 23.0 | /
O=C(O)CCn1c(-c2ccccc2)cc2c1CCCC2=O | 3.0% | 1.05 | 7.0 | 1.06 | 3.0 | i
O=C(NCCN1CCCC1)C1CC(=O)N(C2CCCCC2)C1 (stereo not given) | 6.0% | 1.11 | 8.0 | 0.99 | 11.0 | i
O=C(NCc1ccc2c(c1)OCO2)C1CCN(C(=O)Nc2ccc(Cl)cc2)CC1 | 7.0% | 1.05 | 20.0 | 0.99 | 0.0 | i
Cc1cc(C)n(CC2CC(=O)N(c3cc(Cl)cc(Cl)c3)C2=O)n1 (stereo not given) | 4.0% | 1.07 | 9.0 | 1.02 | 0.0 | i
COCCOC(=O)c1c(C)oc2ccc(NS(=O)(=O)c3ccc(F)cc3)cc12 | 5.0% | 1.01 | 0.0 | 0.99 | 10.0 | +
CC(C)c1ccc2oc(-c3ccc(NC(=O)c4ncn[nH]4)cc3)nc2c1 | 8.0% | 3.56* | 4.0 | 1.08 | 12.0 | /
CCOC(=O)CC1C(=O)NCCN1Cc1cccc(C(F)(F)F)c1 (stereo not given) | 4.0% | 1.08 | 6.0 | 1.05 | 5.0 | i
CS(=O)(=O)Nc1ccccc1C(=O)NCc1ccco1 | 5.0% | 3.87* | 0.0 | 1.02 | 9.0 | /
Cc1ccc(NC(=O)C(C)N2C(=O)c3ccccc3C2=O)cc1 (stereo not given) | 6.0% | 1.06 | 11.0 | 1.01 | 8.0 | i
CCCCn1c(=O)n(C)c(=O)c2c(C(F)(F)F)cc(-c3ccncc3)nc21 | 6.0% | 2.11* | 12.0 | 1.1 | 0.0 | /
CC#CCCCC(=O)Nc1ccccc1C(=O)O | 7.0% | 1.02 | 15.0 | 1.01 | 5.0 | i
Cc1nnc(NC(=O)C2CCN(c3cnccn3)CC2)s1 | 7.0% | 1.44 | 14.0 | 1.06 | 1.0 | i
Cc1ccccc1-c1coc2cc(O)ccc2c1=O | 9.0% | 3.85* | 10.0 | 1.17 | 8.0 | /
Cc1cc2cc(CN3C(=O)c4ccccc4C3=O)ccc2[nH]1 | 6.0% | 1.1 | 10.0 | 1.01 | 7.0 | i
COc1ccc2[nH]cc(C(=O)N3CCCCC3)c(=O)c2c1 | 5.0% | 2.08* | 2.0 | 1.08 | 9.0 | i
COc1cc2c(cc1OC)CN(C(=O)CSc1nnc3scc(-c4ccccc4)n13)CC2 | 6.0% | 1.13 | 6.0 | 0.98 | 5.0 | +
CCCCNC(=O)c1cc2c(=O)n3cccc(C)c3nc2n(CCN2CCOCC2)c1=N | 3.0% | 3.77* | 1.0 | 1.05 | 4.0 | /
SMILES | NADH enzymes | Fluor 339 460 | Spn PMK inh | Abs 340nm | MK inhibit | DPM-DC inhibit
CCCOP(=O)(c1ccc(N(C)C)cc1)C(O)c1ccncc1 (stereo not given) | 4.0% | 1.07 | 9.0 | 1.01 | 4.0 | i
Cc1nc2c(C(=O)NCc3ccco3)cnn2c(C)c1Cc1ccc(F)cc1Cl | 6.0% | 3.11* | 7.0 | 1.02 | 0.0 | i
CN(C)c1oc(-c2ccco2)nc1C#N | 14.0% | 3.96* | 14.0 | 1.06 | 13.0 | /
CSc1nc(N)c(C#N)c(-c2ccc(Cl)cc2)c1C#N | 4.0% | 1.17 | 4.0 | 1.01 | 1.0 | i
O=c1c(-c2ccc(F)cc2)coc2cc(O)ccc12 | 5.0% | 2.18* | 0.0 | 1.13 | 9.0 | /
CCC(=O)N(Cc1cc2cc(OC)ccc2[nH]c1=O)c1cc(C)ccc1C | 20.0% | 2.37* | 20.0 | 1.02 | 7.0 | +
C=CCn1c(=N)c(C(=O)OC)cc2c(=O)n3cccc(C)c3nc21 | 11.0% | 3.75* | 20.0 | 1.03 | 2.0 | /
CCOC(=O)/C(C(C)=O)=C1\OC(=O)c2ccccc21 | 4.0% | 1.07 | 5.0 | 1.01 | 8.0 | i
Cc1cc(C)c(NC(=O)CS(=O)CC(=O)N2CCN(c3ccccc3)CC2)c(C)c1 (stereo not given) | 6.0% | 1.13 | 12.0 | 1.03 | 7.0 | i
COc1ccc(N2CCN(c3cc(C)c4ccc(O)cc4n3)CC2)cc1 | 3.0% | 2.14* | 5.0 | 1.11 | 0.0 | /
Cc1nc2c(=O)n(C)c(=O)[nH]c2n1Cc1ccccc1 | 4.0% | 1.4 | 9.0 | 0.99 | 0.0 | i
CCNc1oc(-c2cccc3ccccc23)nc1C#N | 4.0% | 2.13* | 0.0 | 1.06 | 8.0 | /
CCCCn1c(NC(=O)c2ccccc2Cl)c(C#N)c2nc3ccccc3nc21 | 5.0% | 3.95* | 0.0 | 1.09 | 9.0 | /
COc1cc(-c2nnc(-c3cccs3)o2)cc(OC)c1OC | 13.0% | 2.51* | 14.0 | 1.03 | 0.0 | i
Cc1c(C(=O)NCc2ccc3c(c2)OCO3)sc2nc(-c3ccc(F)cc3)cn12 | 3.0% | 1.09 | 9.0 | 1.03 | 0.0 | i
Cc1ccccc1N(CC(=O)NCCc1ccccc1)C(=O)c1ccc(N2CCCC2)nc1 | 13.0% | 1.03 | 18.0 | 1 | 19.0 | i
CCC(=O)Nc1ccc2oc(-c3ccccc3Br)nc2c1 | 7.0% | 1.9 | 6.0 | 1.03 | 8.0 | i
COC(=O)CSC1=C(C#N)C(=O)NC2(CCCCC2)S1 | 8.0% | 0.99 | 4.0 | 1.15 | 8.0 | i
COc1ccc2[nH]c(=O)c(CN(CCCN3CCOCC3)C(=O)NCc3ccccc3)cc2c1 | 13.0% | 3.27* | 14.0 | 1.05 | 7.0 | i
CCOC(=O)N1CCC(NC(=O)c2cccn3c(=O)c4cc(Br)ccc4nc23)CC1 | 7.0% | 2.24* | 18.0 | 1.03 | 4.0 | i
N#CCSc1n[nH]c2nc3c(c(=O)n12)C1(CCCC1)Cc1ccccc1-3 | 4.0% | 2.25* | 0.0 | 1.06 | 8.0 | /
CCOC(=O)C1CCN(Cc2ccc(F)c(Br)c2)CC1 | 6.0% | 0.98 | 9.0 | 1 | 51.0* | i
Nc1ncc(Br)cc1S(=O)(=O)NCCC(=O)N1CCN(c2ncccn2)CC1 | 7.0% | 1.37 | 16.0 | 1.04 | 6.0 | i
O=C1NC(=O)C(CC(=O)N(c2ccccc2)C2(C(=O)NC3CCCC3)CCCCC2)N1 (stereo not given) | 8.0% | 1 | 0.0 | 1.01 | 0.0 | +
